Source: PubChem BioAssay AID652257 (The Scripps Research Institute Molecular Screening Center, 2013)
In all, about 370,000 compounds went through this assay and about 4,800 (1.3%) were called active.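 The calls were made as follows: active = inhibition above about 21% made by adding two undisclosed values (limit read from the data); inactive = the rest.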 For the sample, actives were picked, then their nearest neighbours and some compounds at random.

molecular target: Protein arginine N-methyltransferase 1 (Homo sapiens) (UniProt Q99873); assay: human PRMT1 activity-probe blockers – biochemical, fluorescence polarization, primary screen (AID 652257); settings: recombinant PRMT1, activity-based probe fluorescence polarization; at 2.79 µM; active compounds read high
Sequence (Q99873 whole entry, looked up): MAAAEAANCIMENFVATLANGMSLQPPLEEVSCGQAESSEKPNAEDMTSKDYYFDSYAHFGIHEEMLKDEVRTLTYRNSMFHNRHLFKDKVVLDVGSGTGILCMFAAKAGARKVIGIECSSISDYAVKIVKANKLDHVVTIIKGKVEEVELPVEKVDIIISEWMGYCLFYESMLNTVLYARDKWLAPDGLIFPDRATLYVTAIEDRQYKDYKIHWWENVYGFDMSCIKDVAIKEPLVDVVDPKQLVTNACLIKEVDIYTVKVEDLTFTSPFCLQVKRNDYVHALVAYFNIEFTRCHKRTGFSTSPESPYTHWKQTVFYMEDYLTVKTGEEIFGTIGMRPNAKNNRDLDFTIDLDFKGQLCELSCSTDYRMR

inhibition, active:
O=C(CN1C(=O)S/C(=C\c2ccccc2F)C1=O)NCCCn1ccnc1 29.4%, Cc1sc2nc(CSCC(=O)NC3CCCCC3)[nH]c(=O)c2c1C 22.1%, CC(=O)Nc1cc(-c2ccccc2N(C)C)cn2c(-c3ccc(F)c(Cl)c3)cnc12 49.4%, Cc1ccccc1NC(=O)CSC(=O)c1ccccc1 24.5%, Cc1ccc(-n2nc(-c3ccco3)cc2C(=O)NCc2cccnc2)cc1 35.6%, Cc1ccc(OS(=O)(=O)c2ccc(-c3csc(C)n3)s2)c(C)c1 27.8%, CCc1ccccc1NC(=S)Nc1cc(OC)c(NC(=O)C(C)C)cc1OC 22.1%, Cn1sc(=O)c2cc(S(=O)(=O)NC3CC3)ccc21 36.8%, Cc1cc2nc3c(=O)[nH]c(=O)nc-3n(C[C@H](O)[C@H](O)[C@H](O)CO)c2cc1C 85.4%, Oc1ccc2ccc3cccc[n+]3c2c1 187%, Cc1cccc2cc3c(N)c(C(=O)N4CCCc5ccccc54)sc3nc12 38%, O=C(CSc1cccc[n+]1[O-])c1ccc(-c2ccccc2)cc1 39.5%, CNC(=S)NNC(=O)c1oc2nc(-c3ccccc3)cc(-c3ccco3)c2c1N 21.9%, C=CCSC1=C(C#N)C(c2cc(Br)c(O)c(OC)c2)CC(=O)N1 (stereo not given) 23.6%, COc1ccccc1-n1c(-c2cc(-c3ccco3)[nH]n2)n[nH]c1=S 35.1%, CCCn1c(C(Cc2ccccc2)NC(=O)COC)nc2ccccc21 (stereo not given) 21.6%

inhibition, inactive:
CCn1c(SCC(C)=O)nc2sc3c(c2c1=O)CCCC3 -4.09%, CC1CN(CC(=O)NC(C)c2ccccc2)CC(C)O1 (stereo not given) 0.73%, COc1ccc(/C=N/n2c(C)cc(C)cc2=O)cc1 -4.04%, COc1ccc(S[C@]2(C(=O)N(C)C)CC(=O)N(c3ccc(OC)cc3)[C@@H]2c2ccc(OC)cc2)cc1 -1.57%, Cc1ccccc1CS(=O)(=O)Cc1ccc(C(=O)Nc2ccc(Cl)cc2)o1 5.39%, Cc1ccc(NCc2n[nH]c(=S)n2-c2ccccc2)cc1Cl 15.4%, COc1ccccc1-n1ccnc(SCC(=O)NC2CCCCC2)c1=O 1.07%, CCOc1ccc(Oc2c(Cl)cnn(-c3ccc(C)cc3)c2=O)cc1 -1.68%, O=C(CSCc1ccc([N+](=O)[O-])cc1)NCCSCc1ccccc1 -0.87%, O=C1c2ccccc2C(=O)N1CCC(c1ccccc1)c1ccco1 (stereo not given) 8.33%, CSc1ccccc1NC(=O)CN(C)CC(=O)Nc1ccc(Cl)cc1[N+](=O)[O-] -1.57%, CN1CCCc2nc(-c3ccccc3)ccc21 -1.81%, O=C1CCC/C(=N\NC(=O)NC2CCCCC2)C1 0.8%, CN(CCO)c1ccc(/C=N/Nc2nncc3ccccc23)cc1 -2.83%, CCCCN1CC(CO)Oc2cccc(F)c2S1(=O)=O (stereo not given) -3.97%, CN(CCc1ccccc1)C(=O)Cn1nc(-c2ccccc2)ccc1=O -1.41%, O=C1CC[C@@]23CCCN2C(=O)CCC[C@H]3[C@H]1Cc1ccccc1 2.04%, COc1ccc(-n2c(COc3ccc(C)cc3)nnc2SCC(=O)Nc2ccc(Oc3ccccc3)cc2)cc1 -3.87%, COc1ccc(N2C(=O)CC(Nc3ccc(F)cc3)C2=O)c([N+](=O)[O-])c1 (stereo not given) 2%, CCOc1ccc(-n2cnnn2)cc1S(=O)(=O)N1CCC(C)CC1C (stereo not given) -4.54%, O=C(Nc1ccccc1)N1CCN(Cc2nc3ccccc3c(=O)[nH]2)CC1 2.82%, Cc1ccsc1-c1cc(C(=O)O)c2c(ccc3ccccc32)n1 -0.02%, O=C(CCN1C(=O)c2ccccc2C1=O)NCCCn1ccnc1 1.79%, CN[C@H]1C[C@H]2c3[nH]c4c(-c5ccccc5)cccc4c3CCN2C(=O)[C@H]1[C@H](C)O 6.14%, Cc1nc(N)[nH]c(=O)c1Oc1cccc(C(F)(F)F)c1 -1.54%, O=C(CSc1ccccc1)Nc1cccc(S(=O)(=O)N2CCCCC2)c1 -5.2%, COC(=O)[C@]12C[C@H](CC(=O)NCc3cccs3)C(=O)N(CCc3ccc(OC)c(OC)c3)C1=C[C@H](C(C)C)O[C@@H]2C1CC1 -1.28%, COc1c(Br)cc2c(C)c(C(=O)N3CCOCC3)oc2c1Br -2.82%, O=c1cc(CCl)nc2scc(-c3ccccc3)n12 6.61%, COc1cc(C2C(C(=O)c3ccco3)=C(O)C(=O)N2c2cc(C)on2)ccc1OCc1ccccc1 (stereo not given) 4.72%, COC(=O)[C@]12C[C@H](CC(=O)NCc3ccccc3)C(=O)N(CCC3=CCCCC3)C1=C[C@H](C(C)C)O[C@@H]2C1CC1 -0.96%, O=C(NCc1ccco1)C1CCCN(S(=O)(=O)c2ccc(Cl)s2)C1 (stereo not given) -5.05%, COc1ccccc1CN(C)C(=O)C1(c2ccc(Cl)cc2)CC1 -2.06%, Cc1ccc(Cn2cc(COC(=O)N(C)Cc3ccccc3)nn2)cc1 0.99%, O=C(COC(=O)c1ccccc1C(=O)N1CCN(c2ccccc2)CC1)NCc1ccccc1 12.8%, COC(=O)c1cccnc1NC(=S)NC(C)C -1.9%, CC1Sc2ccc(C(=O)NCc3ccccc3Cl)cc2NC1=O (stereo not given) 1.76%, COC(=O)C[C@@H]1CC[C@@H]2[C@H](COc3ccc(NC(=O)c4cccc(F)c4)cc3C(=O)N2C)O1 -3.84%, COc1cc(NC(=O)CSC(=S)N2CCCC2)c(OC)cc1Cl 8.65%, CCOC(=O)C1CCN(C(=O)C(C)(C)NC(=O)Nc2ccc(F)c(F)c2)CC1 -1.45%, CC(=O)NC(CC(=O)Nc1nc(-c2ccccc2)c(C(C)=O)s1)c1ccccc1 (stereo not given) 1.97%, Cc1nnc(SCc2cc(=O)[nH]c(N3CCN(Cc4ccccc4)CC3)n2)s1 -2.63%, COC(=O)c1cc(S(=O)(=O)N2CCN(C(=O)C3CCCO3)CC2)cn1C (stereo not given) -1.95%, O=C(/C=C/c1cccc(C(F)(F)F)c1)N1CCN(c2ccccn2)CC1 3.3%, CCOc1ccccc1N1C(=O)CC(Sc2nccc(C)n2)C1=O (stereo not given) 14.4%, O=C(C1CCN(S(=O)(=O)c2ccccc2)CC1)N1CCN(C2CCCCC2)CC1 -0.34%, CCN(CC)C(=O)CSc1nnc(CNc2ccc(F)cc2)n1Cc1ccco1 10.1%, COC(=O)c1ccc(/C=N/N2C(C)CCCC2C)cc1 (stereo not given) -0.34%, COc1cc(NC(=O)C2=CC(c3ccco3)=NS(=O)(=O)N2C)cc(OC)c1OC 1.92%, CN(CCOc1ccccc1)Cc1nc2cc(Cl)ccc2c(=O)[nH]1 2.3%, CC(=O)Nc1nc2ncccn2c1-c1ccc(C(F)(F)F)cc1 5.51%, O=C(N/N=C/C=C/c1ccco1)c1cccs1 17.1%, COc1cc2c(cc1OC)C(c1ccccc1Br)NC(=O)C2 (stereo not given) 4.47%, COc1cc(NC(=S)N2CCCC(C)C2)cc(OC)c1OC (stereo not given) 5.72%, COc1ccc2[nH]c(=O)c(CN(CC3CCCO3)C(=O)Nc3ccccc3)cc2c1 (stereo not given) -3.84%, CCn1c(=O)n2n(c1=O)[C@@]1(C=C3CCCC[C@H]32)N=C(NC(=O)c2ccccc2)N(Cc2ccccc2)[C@H]1Cc1ccccc1 -0.64%, Cc1ccc(NC(=O)Nc2cc(C)nn2-c2ccccc2)cc1 -2.65%, CCNC(=O)COc1cc(C)c(Br)c(C)c1 -2.57%, COc1cc(C(=O)Nc2cc(C(F)(F)F)ccc2N2CCOCC2)ccc1O -2.71%, N#C/C(=C/c1ccc(N2CCCCC2)o1)C(=O)NCCc1c[nH]c2ccccc12 -51.4%, COC(=O)c1ccc(SCc2ccccc2)nc1 1.13%, CCCCCN1CCCCC(NC(=O)C(C)CCC)C1=O (stereo not given) 3.28%, COc1ccccc1C(=O)NC1CCCCN(C(C)C)C1=O (stereo not given) 2.65%, O=S(=O)(c1ccc2c(c1)OCCO2)N1CCc2ccccc21 -3.53%, CC(=O)Nc1ccc(NS(=O)(=O)c2cc(C)sc2C)cc1 3.68%, CN1C2CCC1CC(NC(=O)c1ccc([N+](=O)[O-])cc1)C2 (stereo not given) -4.9%, Cc1ccc(C)c(S(=O)(=O)N(C)c2ccc(OC(=O)C3CCN(C(=O)c4ccc(F)cc4)CC3)cc2)c1 0.47%, CCC(C)c1ccc(NC(=S)N2CCCC2)cc1 (stereo not given) 2.33%, CC(C)=C1C2CCC1C1C(=O)N(NC(=O)c3ccco3)C(=O)C21 (stereo not given) -2.54%
